The whole screen tested about 5,500 compounds, of which about 2,000 (36%) were called active. Another 18% or so got no clear call; they are omitted. Cut-off read from the data, not from the text of the source: active = normalized growth mostly below about 0.91 (no sharp cut-off); inconclusive = no clear call, values can overlap the other calls; inactive = mostly above about 0.92. Some of the results follow.
Experiment: chemical genetic growth profiling, strain panel (AID 1159580);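 note: tested at 20 µM; growth read once vehicle control cultures reached saturation at 30 °C; 1 = growth at the plate median or of vehicle wells; lower values mean less growth of the strain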
Conditions: growth OD

Measured: normalized growth

CC(C(=O)O)c1ccc(C(=O)c2cccs2)cc1 (stereo not drawn)
inactive: S. cerevisiae deletion strains, locus YKL009W, strain mrt4, stronger effect = lower value 1.02 | S. cerevisiae deletion strains, locus YKL068W, stronger effect = lower value 1.01 | S. cerevisiae deletion strains, locus YKL085W, strain MDH1 (second series), stronger effect = lower value 0.983 | S. cerevisiae deletion strains, locus YKL085W, strain MDH1, stronger effect = lower value 0.983 | S. cerevisiae deletion strains, locus YKL160W, strain elf1, stronger effect = lower value 0.992 | S. cerevisiae deletion strains, locus YKL190W, strain CNB1, stronger effect = lower value 1 | S. cerevisiae deletion strains, locus YKR001C, strain vps1, stronger effect = lower value 1.01 | S. cerevisiae deletion strains, locus YKR026C, strain gcn3, stronger effect = lower value 0.987 | S. cerevisiae deletion strains, locus YKR091W, strain srl3, stronger effect = lower value 1.01 | S. cerevisiae deletion strains, locus YLL001W, strain dnm1, stronger effect = lower value 0.995 | S. cerevisiae deletion strains, locus YLL026W, stronger effect = lower value 0.99 | S. cerevisiae deletion strains, locus YLL041C, strain sdh2, stronger effect = lower value 0.996 | S. cerevisiae deletion strains, locus YLR027C, strain aat2, stronger effect = lower value 1.01 | S. cerevisiae deletion strains, locus YLR039C, strain RIC1, stronger effect = lower value 1.01 | S. cerevisiae deletion strains, locus YLR058C, strain SHM2, stronger effect = lower value 1.01 | S. cerevisiae deletion strains, locus YLR102C, strain apc9, stronger effect = lower value 1.01 | S. cerevisiae deletion strains, locus YLR113W, strain HOG1, stronger effect = lower value 0.968 | S. cerevisiae deletion strains, locus YLR221C, strain rsa3, stronger effect = lower value 0.991 | S. cerevisiae deletion strains, locus YLR258W, strain gsy2, stronger effect = lower value 1 | S. cerevisiae deletion strains, locus YLR262C, strain YPT6 (second series), stronger effect = lower value 0.951 | S. cerevisiae deletion strains, locus YLR262C, strain YPT6, stronger effect = lower value 1 | S. cerevisiae deletion strains, locus YLR268W, strain sec22, stronger effect = lower value 1.01 | S. cerevisiae deletion strains, locus YLR320W, strain mms22, stronger effect = lower value 1 | S. cerevisiae deletion strains, locus YLR330W, strain CHS5, stronger effect = lower value 0.999 | S. cerevisiae deletion strains, locus YLR342W, strain FKS1 (second series), stronger effect = lower value 1 | S. cerevisiae deletion strains, locus YLR342W, strain FKS1, stronger effect = lower value 1 | S. cerevisiae deletion strains, locus YLR357W, strain rsc2, stronger effect = lower value 0.967 | S. cerevisiae deletion strains, locus YLR370C, strain arc18, stronger effect = lower value 0.998 | S. cerevisiae deletion strains, locus YLR371W, strain rom2, stronger effect = lower value 1.02 | S. cerevisiae deletion strains, locus YLR384C, strain iki3, stronger effect = lower value 1.01 | S. cerevisiae deletion strains, locus YLR418C, strain cdc73, stronger effect = lower value 1.03 | S. cerevisiae deletion strains, locus YML016C, strain PPZ1, stronger effect = lower value 1.01 | S. cerevisiae deletion strains, locus YML032C, strain rad52, stronger effect = lower value 1.02 | S. cerevisiae deletion strains, locus YML120C, strain ndi1, stronger effect = lower value 1 | S. cerevisiae deletion strains, locus YML124C, strain tub3, stronger effect = lower value 1.02 | S. cerevisiae deletion strains, locus YMR058W, strain fet3, stronger effect = lower value 1.02 | S. cerevisiae deletion strains, locus YMR078C, strain ctf18, stronger effect = lower value 1.02 | S. cerevisiae deletion strains, locus YMR125W, strain sto1, stronger effect = lower value 0.976 | S. cerevisiae deletion strains, locus YMR129W, stronger effect = lower value 0.985 | S. cerevisiae deletion strains, locus YMR205C, strain PFK2, stronger effect = lower value 0.965 | S. cerevisiae deletion strains, locus YMR223W, strain ubp8, stronger effect = lower value 1.02 | S. cerevisiae deletion strains, locus YMR231W, strain pep5, stronger effect = lower value 0.991 | S. cerevisiae deletion strains, locus YMR263W, strain SAP30, stronger effect = lower value 1 | S. cerevisiae deletion strains, locus YMR307W, strain GAS1, stronger effect = lower value 0.997 | S. cerevisiae deletion strains, locus YNL067W, strain RPL9B, stronger effect = lower value 1 | S. cerevisiae deletion strains, locus YNL071W, strain lat1, stronger effect = lower value 1 | S. cerevisiae deletion strains, locus YNL153C, strain GIM3, stronger effect = lower value 1 | S. cerevisiae deletion strains, locus YNL183C, strain NPR1, stronger effect = lower value 0.949 | S. cerevisiae deletion strains, locus YNL209W, strain ssb2, stronger effect = lower value 1.01 | S. cerevisiae deletion strains, locus YNL233W, strain BNI4, stronger effect = lower value 1 | S. cerevisiae deletion strains, locus YNL248C, strain rpa49, stronger effect = lower value 1.02 | S. cerevisiae deletion strains, locus YNL250W, strain rad50, stronger effect = lower value 1.01 | S. cerevisiae deletion strains, locus YNL271C, strain bni1, stronger effect = lower value 1.02 | S. cerevisiae deletion strains, locus YNL298W, strain CLA4, stronger effect = lower value 1.02 | S. cerevisiae deletion strains, locus YNL307C, strain MCK1, stronger effect = lower value 1.02 | S. cerevisiae deletion strains, locus YNL322C, strain KRE1 (second series), stronger effect = lower value 0.994 | S. cerevisiae deletion strains, locus YNR049C, strain mso1, stronger effect = lower value 0.998 | S. cerevisiae deletion strains, locus YNR052C, strain pop2, stronger effect = lower value 1.01 | S. cerevisiae deletion strains, locus YOL006C, strain TOP1, stronger effect = lower value 0.978 | S. cerevisiae deletion strains, locus YOL012C, strain htz1 0.883 | S. cerevisiae deletion strains, locus YOL147C, strain pex11, stronger effect = lower value 1.01 | S. cerevisiae deletion strains, locus YOR001W, strain rrp6, stronger effect = lower value 1.01 | S. cerevisiae deletion strains, locus YOR061W, strain CKA2, stronger effect = lower value 1.01 | S. cerevisiae deletion strains, locus YOR069W, strain VPS5, stronger effect = lower value 1 | S. cerevisiae deletion strains, locus YOR070C, strain gyp1, stronger effect = lower value 1 | S. cerevisiae deletion strains, locus YOR080W, strain dia2, stronger effect = lower value 0.988 | S. cerevisiae deletion strains, locus YOR083W, strain WHI5, stronger effect = lower value 1 | S. cerevisiae deletion strains, locus YOR106W, strain vam3, stronger effect = lower value 0.995 | S. cerevisiae deletion strains, locus YOR136W, strain idh2, stronger effect = lower value 1.02 | S. cerevisiae deletion strains, locus YOR144C, strain elg1, stronger effect = lower value 1.02 | S. cerevisiae deletion strains, locus YOR184W, strain ser1, stronger effect = lower value 1.02 | S. cerevisiae deletion strains, locus YOR231W, strain MKK1, stronger effect = lower value 0.993 | S. cerevisiae deletion strains, locus YOR265W, strain rbl2, stronger effect = lower value 0.992 | S. cerevisiae deletion strains, locus YOR270C, strain vph1, stronger effect = lower value 0.997 | S. cerevisiae deletion strains, locus YOR290C, strain snf2, stronger effect = lower value 1.01 | S. cerevisiae deletion strains, locus YOR316C, strain cot1, stronger effect = lower value 1.02 | S. cerevisiae deletion strains, locus YPL051W, strain arl3, stronger effect = lower value 0.989 | S. cerevisiae deletion strains, locus YPL055C, strain LGE1, stronger effect = lower value 1.02 | S. cerevisiae deletion strains, locus YPL078C, strain atp4, stronger effect = lower value 0.983 | S. cerevisiae deletion strains, locus YPL106C, strain sse1, stronger effect = lower value 0.979 | S. cerevisiae deletion strains, locus YPL240C, strain hsp82, stronger effect = lower value 0.992 | S. cerevisiae deletion strains, locus YPL256C, strain CLN2, stronger effect = lower value 1.02 | S. cerevisiae deletion strains, locus YPR119W, strain clb2, stronger effect = lower value 1.01 | S. cerevisiae deletion strains, locus YPR141C, strain kar3, stronger effect = lower value 1.01 | S. cerevisiae deletion strains, locus YPR163C, strain tif3, stronger effect = lower value 1.02 | S. cerevisiae deletion strains, locus YPR167C, strain met16, stronger effect = lower value 1.02 | S. cerevisiae deletion strains, strain wtn01, stronger effect = lower value 1.01 | S. cerevisiae strains, strain wild type, stronger effect = lower value 1

Reference: PubChem BioAssay AID1159580 (chemical genetic matrix, 2015)
